Assay outcomes: PubChem BioAssay, several laboratories
GLD-1 RNA inh – GLD-1-TGE RNA interaction inhibition (C. elegans) | Q17339 | purified GLD-1 + fluorescein TGE RNA, fluorescence polarization | inhibition, % at 5.96 µM | 320,000 tested, 0.44% active | AID 2280;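 active means percent inhibition above a per-plate cutoff, the plate mean of test compounds plus 3 SD, cut at about 30% in these data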;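 further: 0% = DMSO wells with GLD-1 and probe and 100% = wells lacking GLD-1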
Bcl-xL primary – Bcl-xL (human) inhibition. Q07817. GST-Bcl-xL / FITC-Bim BH3 peptide fluorescence polarization. inhibition, % at 10.9 µM. 320,000 tested, 0.7% active. AID 2129;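 active means inhibition above the mean of all tested compounds plus 3 SD, cutoff set per campaign, cut at about 30% in these data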;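 further: 0% = DMSO wells and 100% = unlabeled Bim-BH3 peptide competitor; inhibitors lower millipolarization by displacing the labeled peptide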
LANA-H2B inh – blocks KSHV LANA binding to histone H2A/H2B | 320,000 tested, 0.6% active | inhibition, % (test concentration not listed) | cell-free LANA-H2A/H2B peptide, fluorescence polarization | Q9QR71 | AID 2629; in the data active means inhibition mostly above about 10%, no sharp cut-off; inactive means mostly below about 6.7%
MEX-5 binding – C. elegans MEX-5 TCR-2 RNA binding activity. Q9XUB2. MEX-5/FITC-TCR2 RNA binding, fluorescence polarization; stronger effect = lower value. activity score (negative = inhibition of binding), % at 10 µM. 300,000 tested, 0.38% active. AID 1832;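 active means inhibition past about -25% in most replicates, and total fluorescence under double the plate's negative control median, limit read from the data; inconclusive means replicates evenly split on the limit, or fluorescence at least double controls; inactive means too little inhibition in most replicates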;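 further: 0% = DMSO and -100% = 5 µM competing unlabeled TCR2 RNA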
Target sequence (Q9XUB2 whole entry, looked up): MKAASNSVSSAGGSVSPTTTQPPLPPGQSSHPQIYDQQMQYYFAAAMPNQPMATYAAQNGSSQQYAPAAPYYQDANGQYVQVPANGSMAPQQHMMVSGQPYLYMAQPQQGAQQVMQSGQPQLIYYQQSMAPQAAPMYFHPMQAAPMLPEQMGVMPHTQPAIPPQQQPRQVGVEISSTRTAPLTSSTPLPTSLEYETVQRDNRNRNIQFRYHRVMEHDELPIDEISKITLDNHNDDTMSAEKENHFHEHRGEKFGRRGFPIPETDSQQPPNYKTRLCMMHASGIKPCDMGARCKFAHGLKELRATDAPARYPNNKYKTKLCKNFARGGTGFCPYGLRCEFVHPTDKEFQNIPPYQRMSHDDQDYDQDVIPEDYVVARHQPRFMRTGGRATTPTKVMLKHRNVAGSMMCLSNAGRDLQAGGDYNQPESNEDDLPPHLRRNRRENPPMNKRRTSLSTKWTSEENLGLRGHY
Yeast superoxide – lowers age-related superoxide in aged yeast cells; S. cerevisiae aged cells, superoxide DHE fluorescence; stronger effect = lower value; 330,000 tested, 0.18% active; superoxide response (% of plate mean), % at 10 µM;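 active means superoxide response under a set limit, about three screen SD below normal, cut at about 65% in these data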;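 further: yeast aged for seven days with compound at 30 °C before DHE staining; 100% = average MFI of all compound-treated wells on the plate with controls excluded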
MCL1 BIM primary – MCL1-BIM-BH3 interaction inhibition (human); GST-MCL1 / FITC-Bim-BH3 fluorescence polarization; inhibition, % at 10.9 µM; 320,000 tested, 0.68% active;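 active means inhibition above the mean inhibition of all tested compounds plus 3 SD, set per campaign, cut at about 40% in these data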;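 further: 0% = DMSO wells and 100% = unlabeled Bim-BH3 peptide control; higher means more loss of mP so more displacement of Bim peptide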
Starred values were filed as active, the others as inactive; ? = inconclusive; / = no result given; + = active, no number. This is a sample that favours compounds with a hit; in the whole collection about 1.9% have one here.

SMILES	GLD-1 RNA inh	Bcl-xL primary	LANA-H2B inh	MEX-5 binding	Yeast superoxide	MCL1 BIM primary
COc1ccccc1Oc1ccc(NC(=O)c2ccc(Cl)cc2)cc1	-12	2	-10	-1	119	1
CC#CCN(Cc1ccco1)C(=O)c1ccc(OC2CCN(Cc3ccccn3)CC2)cc1	4	-3	5	0	90	-2
Clc1ccc(-c2nnc3sc(-c4ccc(Br)o4)nn23)cc1	58*	25	46*	/	104	36
O=Cc1ccc2ccc3cccnc3c2n1	3	6	1	-34*	103	10
Cc1csc(C(=O)NN)c1N(C)C	-3	1	-2	-2	104	3
CC1C2CC(C(CN(C)C)/C2=N/O)C1(C)C (stereo unspecified)	8	0	66*	1	77	-4
COC(=O)c1cc2n(n1)CCN(Cc1cccc(OC)c1)C2=O	0	1	20*	-2	89	7
O=C(CCN1C(=O)CSc2ccccc21)Nc1ccc(OC(F)(F)F)cc1	8	-4	+	/	109	-4
O=C1OC(/C(=C\Nc2cc(Cl)ccc2O)[N+](=O)[O-])c2ccccc21 (stereo unspecified)	9	1	2	-26*	99	-4
COC(=O)C(C)Oc1cc(OC(C)C(=O)OC)c2c(-c3ccccc3)cc(=O)oc2c1 (stereo unspecified)	1	1	-1	-2	94	1
COc1ccc(OC)c(COC(=O)c2cccc(S(=O)(=O)N3CCCCC3)c2)c1	6	/	-1	/	104	/
CCOc1cc(/C=C(\C#N)c2nc3ccccc3[nH]2)ccc1OC(C)C(=O)O (stereo unspecified)	-8	6	-3	-30*	102	1
Cn1c(Cn2c(=O)sc3ccccc32)nnc1SCC(=O)NC1CCCC1	4	-2	17*	-5	98	3
CCOC(=O)C1CCN(C(=O)c2ccc3c(c2)NC(=O)/C(=C/c2ccccc2)S3)CC1	-1	11	3	-7	92	5
COc1cc(SC)ccc1C(=O)N1CCCCCC1	0	-3	3	-2	108	-2
CCOC(=O)c1c(C)oc2cc(Cl)c(O)c(CN(C)C)c12	1	1	2	0	82	4
Cc1noc(C)c1NC(=O)Nc1ccc2c(c1)C(=O)N([C@H](C)CO)C[C@H](C)[C@@H](CN(C)C(=O)Nc1ccc3c(c1)OCO3)O2	8	/	-2	/	102	/
CC1=C([N+](=O)[O-])C(c2ccccc2C(F)(F)F)NC(=O)N1C (stereo unspecified)	1	9	30*	/	130	10
CC(Oc1ccc(F)cc1Br)c1nc2ccccc2c(=O)[nH]1 (stereo unspecified)	5	6	-6	-1	104	6
COc1ccccc1C(=O)N/C(=C/c1ccco1)C(=O)Nc1cccc(C(=O)O)c1	14	31*	-1	-6	98	29
O=Cc1ccc(N2CCCC2)c([N+](=O)[O-])c1	4	2	1	-8	88	-3
COc1ccc(S(=O)(=O)N2CCc3ccccc32)cc1C(=O)NC1(C)CCS(=O)(=O)C1 (stereo unspecified)	5	-9	4	/	106	-12
Cn1c(CC(=O)NNC(=O)c2cccnc2)nc2ccccc21	5	-4	19*	/	94	7
COc1ccc(-c2nn(CCC(=O)O)cc2/C=N/NC(N)=S)cc1	4	8	19*	0	112	11
CN(C)CCCN(C(=O)c1cc2cc([N+](=O)[O-])ccc2s1)c1nc2cc3c(cc2s1)OCCO3	-2	7	2	-1	94	-2
Cc1cccc(NC(=O)c2ccc([N+](=O)[O-])cc2Cl)n1	-4	-3	3	3	105	-3
CCOc1cccc(C2C(C(=O)c3ccco3)=C(O)C(=O)N2c2nnc(C)s2)c1 (stereo unspecified)	50*	43*	/	/	133	34
CC(C)C(NC(=O)/C(=C/c1ccco1)NC(=O)c1ccc(Br)o1)C(=O)O (stereo unspecified)	16	35*	-5	-4	90	45*
Cn1c(N)c(C(=O)COC(=O)c2cc(-c3ccco3)nc3ccccc23)c(=O)n(Cc2ccccc2)c1=O	-4	19	1	-5	107	43*
CC1CCN(S(=O)(=O)c2ccc(C(=O)Nc3nnc(C4=COCCO4)o3)cc2)CC1	-4	-3	0	1	113	0
